In the library only some 4.5% were active in any assay of this set; here they are far more common.
GDH-TPI counter-1 – counter-screen for M. tuberculosis FBA inhibitors: GDH-TPI coupled enzymes. AID 588335. actives 1.2% (n = 360,000). inhibition, % at 4.8 µM. GDH-TPI coupled enzyme counterscreen, NADH absorbance; in the data active = inhibition above about 30%
PfHsp40 yeast – rescue of PfHsp40-mediated yeast toxicity | S. cerevisiae expressing PfHsp40, growth rescue, ATP luminescence | actives 0.68% (n = 340,000) | AID 504582 | growth rescue, % at 12.5 µM; in the data active = growth rescue above about 28%, passing the limit was not always enough;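 note: yeast W303a lacking pdr1 and pdr3 grown in galactose medium; growth measured after three days at 30 °C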
Mtb FBA inh – Mtb fructose-bisphosphate aldolase inhibition | P9WQA3 | inhibition, % at 1 µM | AID 588726 | actives 2.3% (n = 360,000) | purified M. tuberculosis FBA, fluorescence read-out
Target sequence (P9WQA3 whole entry, looked up): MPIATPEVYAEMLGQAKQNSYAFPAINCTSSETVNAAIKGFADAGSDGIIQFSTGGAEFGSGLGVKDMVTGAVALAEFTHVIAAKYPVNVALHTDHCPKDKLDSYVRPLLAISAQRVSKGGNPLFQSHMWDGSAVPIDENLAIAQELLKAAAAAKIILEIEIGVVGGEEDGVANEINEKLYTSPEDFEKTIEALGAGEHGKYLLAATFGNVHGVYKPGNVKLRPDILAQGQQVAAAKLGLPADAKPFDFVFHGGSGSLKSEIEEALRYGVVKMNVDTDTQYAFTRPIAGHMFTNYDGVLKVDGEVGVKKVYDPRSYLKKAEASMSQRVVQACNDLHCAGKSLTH
PrPC TRFRET – reduces human prion protein on the cell surface | actives 0.43% (n = 370,000) | cell surface PrPC, TR-FRET read-out | inhibition, % at 13.8 µM | AID 720596; in the data active = inhibition above about 24%
PrP UTR inh – inhibition of PrP 5' UTR reporter expression | cell-based PrP 5' UTR mRNA reporter, plate reader | AID 488862 | inhibition, % (concentration not given with the values) | actives 0.35% (n = 340,000); in the data active = inhibition above about 52%
BJeLR viability – BJeLR cell viability loss; inhibition, % (concentration not given with the values); BJeLR (HRASV12) viability, CellTiter-Glo ATP luminescence, 48 h; AID 1554; actives 0.17% (n = 300,000); in the data active = inhibition above about 50%
Mtb FBA confirm – confirmation of M. tuberculosis fructose-bisphosphate aldolase inhibitors; shares compounds with Mtb FBA inh; purified M. tuberculosis FBA, fluorescence read-out; inhibition, % at 1 µM; actives 78% (n = 5,600)
GDH-TPI counter-2 – GDH-TPI inhibition counter-screen for FBA inhibitors. shares compounds with Mtb FBA inh. GDH-TPI coupled enzyme counterscreen, fluorescence. inhibition, % at 1 µM. AID 652141. actives 81% (n = 5,600); in the data active = inhibition above about 10%
GDH-TPI dose – GDH-TPI dose response counter-screen for Mtb FBA; actives 79% (n = 170); shares compounds with Mtb FBA inh; AID 652145; GDH-TPI coupled enzyme assay, fluorescence, artifact counterscreen; IC50, µM; call rule not given here
Each line names hits and unclear results; the compound was inactive in the other large screens (follow-up assays come after a bar, where shown). Cut-off read from the data, not from the text of the source, unless noted: active = inhibition above about 27%; inactive = the rest.

CCC1C(=O)n2nc(-c3ccccc3)cc2N=C1C (stereo not given)	Mtb FBA inh 39.6 | Mtb FBA confirm active | GDH-TPI counter-2 144.6
COc1ccc(C2C=C(C34CC5CC(CC(C5)C3)C4)NC(=S)N2)cc1 (stereo not given)	none
O=C(Nc1ccccc1C(=O)N/N=C/c1ccco1)c1ccc(F)cc1	none
CCOc1ccccc1C(=O)N[C@H](C(=O)Nc1nc2c(s1)CCCC2)C(C)C	none
CN(C)S(=O)(=O)c1ccc(N2CCCC2)c(C(=O)Nc2nc3c(ccc4ccccc43)s2)c1	none
O=C(Oc1ccc(N(C(=O)c2ccncc2)S(=O)(=O)c2ccc(F)cc2)cc1)c1ccncc1	none
COc1ccccc1NC(=O)CCCCCN1C(=O)c2cccc3cccc(c23)C1=O	none
COc1ccc(S(=O)(=O)N2CCOC2CNC(=O)C(=O)NCc2ccccn2)cc1C (stereo not given)	none
Cc1cc(NC(=O)CCC(=O)N(CC(=O)NCC2CCCO2)c2ccc(F)c(Cl)c2)no1 (stereo not given)	none
C=CCn1c(COc2ccc(C)cc2)nnc1SCC(=O)Nc1cc(Cl)cc(Cl)c1	none (no result: GDH-TPI counter-1, PfHsp40 yeast, Mtb FBA inh, PrP UTR inh, BJeLR viability)
C=CCn1c(-c2cccs2)nc2ccccc21	Mtb FBA inh 63.2 (no result: BJeLR viability) | Mtb FBA confirm 149.6 | GDH-TPI counter-2 141.2
COc1ccc(S(=O)(=O)N2CCN(C(=O)c3cccs3)CC2)cc1	Mtb FBA inh 79.3 | Mtb FBA confirm active | GDH-TPI counter-2 172.3
O=S1(=O)CC2c3ccc(F)cc3CN2CN1CCc1ccccc1 (stereo not given)	none (no result: GDH-TPI counter-1, PfHsp40 yeast, Mtb FBA inh, PrP UTR inh, BJeLR viability)
COC(=O)c1ccc(C)c(NC(=O)CCNC(=O)c2ccc([N+](=O)[O-])cc2)c1	none
COc1ccc(CN2C[C@]3(C=C4CCCCC4n4c(=O)n(-c5ccccc5)c(=O)n43)N=C2NC(=O)c2ccccc2)c(OC)c1 (stereo not given in full)	none (no result: GDH-TPI counter-1, PfHsp40 yeast, Mtb FBA inh, PrP UTR inh, BJeLR viability)
O=C(Nc1nc2ccccc2[nH]1)c1ccc(OC(F)F)cc1	none
CCCc1cc(=O)oc2cc(C)cc(OC(C)C(=O)NCc3cccnc3)c12 (stereo not given)	Mtb FBA inh 70 | Mtb FBA confirm inactive | GDH-TPI counter-2 inactive
COc1cc2cncc(Cc3ccccc3)c2cc1O	Mtb FBA inh 58.0 (no result: BJeLR viability) | Mtb FBA confirm 85.1 | GDH-TPI counter-2 78.3
[O-][n+]1c2ccccc2cc2ccccc21	Mtb FBA inh 73 | Mtb FBA confirm active | GDH-TPI counter-2 active
COc1ccc(N(C)S(=O)(=O)c2cccc(C(=O)NC3CCCC3)c2)cc1	none
O=C(CN1C(=O)/C(=C/c2cccc(Br)c2)SC1=S)NCCCN1CCOCC1	none
O=C(Nc1ccon1)c1cnc2sccn2c1=O	GDH-TPI counter-1 31.4, Mtb FBA inh 28.1 | Mtb FBA confirm inactive | GDH-TPI counter-2 inactive | GDH-TPI dose inactive
Cn1c(=O)c2cc(NC(=S)NC3CC3)ccc2n1Cc1ccccc1	Mtb FBA inh 41 (no result: PfHsp40 yeast, PrP UTR inh, BJeLR viability) | Mtb FBA confirm inactive | GDH-TPI counter-2 inactive
Cc1c(C)c2ccc(O[C@@H]3O[C@H](CO)[C@H](O)[C@H](O)[C@H]3O)c(C)c2oc1=O	Mtb FBA inh 34 | Mtb FBA confirm 49 | GDH-TPI counter-2 44
COc1ccc2oc(C(=O)OCC(=O)N3CCCC3=O)c(C)c2c1	Mtb FBA inh 44.7 | Mtb FBA confirm 73.2 | GDH-TPI counter-2 36.4
COc1ccc(-c2nc(CCl)cs2)cc1OC	Mtb FBA inh 71.5 | Mtb FBA confirm 91.1 | GDH-TPI counter-2 81.0
O=C(Cc1cccc2ccccc12)Nc1ccc(O)cc1C(=O)O	Mtb FBA inh 32.4 | Mtb FBA confirm inactive | GDH-TPI counter-2 inactive
C=CC[C@@H]1NN2C(=O)[C@@H](CCCC)[C@@H]3c4cc5ccccc5cc4C=NN3[C@@H]2c2cc3ccccc3cc21	none (no result: GDH-TPI counter-1, PfHsp40 yeast, Mtb FBA inh, PrP UTR inh, BJeLR viability)
CCOC(=O)C1(Cc2ccccc2C)CCCN(C(=O)CN2CCCCC2=O)C1 (stereo not given)	none
CC(=O)c1cc(-c2ccc3c(c2)OCO3)c(=O)n2c1CCC2	none (no result: GDH-TPI counter-1, PfHsp40 yeast, Mtb FBA inh, PrP UTR inh, BJeLR viability)
CC1CCCC(C)N1CC(O)COC1CCC(C(C)(C)C)CC1 (stereo not given)	Mtb FBA inh 28.6 | Mtb FBA confirm 112.0 | GDH-TPI counter-2 98.1
Oc1ccc(CN2CCCCC2)nc1-c1ccccc1	Mtb FBA inh 86.5 | Mtb FBA confirm inactive | GDH-TPI counter-2 inactive | GDH-TPI dose 5.29
C=CCn1c(SCC(=O)N(C)c2c(N)n(Cc3ccccc3)c(=O)[nH]c2=O)nnc1-c1ccccc1OC	none
Cc1cc(=O)oc2cc(OCC(=O)N3CCCC3)ccc12	Mtb FBA inh 40.7 (no result: BJeLR viability) | Mtb FBA confirm inactive | GDH-TPI counter-2 inactive | GDH-TPI dose 5.29
COC(=O)Nc1c(-c2ccccc2)nc2ccccn12	Mtb FBA inh 74.6 | Mtb FBA confirm 188.4 | GDH-TPI counter-2 140.2
CN1c2cccc3cccc(c23)N(C)C1(C)C	Mtb FBA inh 71.7 | Mtb FBA confirm inactive | GDH-TPI counter-2 inactive
Cc1cc(C)c2nc(-c3ccccn3)cc(C(=O)NCc3ccc(S(N)(=O)=O)cc3)c2c1	Mtb FBA inh 49.5 | Mtb FBA confirm inactive | GDH-TPI counter-2 inactive
COc1ccc2oc(C(=O)OCC(=O)N3C(C)CCCC3C)c(C)c2c1 (stereo not given)	Mtb FBA inh 39.5 | Mtb FBA confirm 40.5 | GDH-TPI counter-2 45.3
Cc1cc(NC(=O)c2cc(-c3ccc(C)s3)nc3ccccc23)no1	Mtb FBA inh 28.9 | Mtb FBA confirm active | GDH-TPI counter-2 179.5
COc1ccc(-c2cn3cc(C)ccc3n2)cc1Br	Mtb FBA inh 30.0 | Mtb FBA confirm 130.0 | GDH-TPI counter-2 109.3
O=C(Nc1ccc(F)cc1)c1ccc(C(=O)N2CCOCC2)cc1	none
COc1ccc(CCNc2oc(-c3ccc(C)cc3)nc2C#N)cc1OC	Mtb FBA inh 51 | Mtb FBA confirm 70 | GDH-TPI counter-2 62
CCOC(=O)C1(Cc2cccc(Cl)c2)CCCN(C(=O)CCSC)C1 (stereo not given)	none
O=C1Nc2ccccc2O/C1=C\c1ccccc1	Mtb FBA inh 30 (no result: PfHsp40 yeast) | Mtb FBA confirm 160 | GDH-TPI counter-2 102
CNC(=O)c1cccn(Cc2ccc(C(F)(F)F)cc2)c1=O	PfHsp40 yeast inconclusive, Mtb FBA inh 29 | Mtb FBA confirm 68 | GDH-TPI counter-2 43
CCCCc1ccc(-c2noc(CCC(=O)NCC)n2)cc1	none (no result: GDH-TPI counter-1, PfHsp40 yeast, Mtb FBA inh, PrP UTR inh, BJeLR viability)
Cc1nc2ccccn2c(=O)c1NC(=O)c1ccco1	none (no result: PfHsp40 yeast, PrP UTR inh, BJeLR viability)
Cc1csc2nc3ccccc3c(=O)n12	Mtb FBA inh 39.4 | Mtb FBA confirm 66.7 | GDH-TPI counter-2 37.9
CC1CN(Cc2c(O)ccc3c(=O)c(-c4ccccc4)coc23)CC(C)O1 (stereo not given)	Mtb FBA inh 90 | Mtb FBA confirm inactive | GDH-TPI counter-2 inactive
